# Measured values taken from PubChem BioAssay (NCI).
# This is part of a sample that, as a whole, favours compounds with a hit. Of some 83,000 tested, about 20% had one in any assay.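 Plates (96-well) were seeded with cells, treated with compound at one concentration, and incubated for 48 hours before percent growth was determined.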 Activity calls are given as the source filed them. Rule for the calls: active = growth percent below 10; inactive = the rest.
# Test system: MDA-MB-231 breast
# Assay: NCI-60 one-dose screen, 48 h (100 = growth as untreated, 0 = no growth, -100 = all killed)
# Details: 10 µM unless noted
row,Compound,growth
1,CN(C)C(=S)N=Nc1c(O)[nH]c2ccccc12,49.1% (inactive)
2,NC(N)=N/N=C(/c1ccccc1)c1ccc(F)cc1,-18.9% (active)
3,CC(=O)c1cc2c(N)c(C(=O)Nc3cccc4ccccc34)sc2nc1C,26.2% (inactive)
4,O=c1ccccc(-c2ccc(Br)cc2)c1O,32.9% (inactive)
5,CCCCC(=O)OCC1OC(n2cnc3c(=S)nc[nH]c32)C(OC(=O)CCCC)C1OC(=O)CCCC (stereo not given),35.6% (inactive)
6,CC/C=C\C[C@H]1C/C=C2/C(=O)C=C[C@H]2C/C=C\CCCC(=O)O1,40.5% (inactive)
7,CCNc1ncnc2c1cnn2C1CCCO1 (stereo not given),110% (inactive)
8,C=C1C(=O)O[C@H]2[C@H]1CC/C(COC(=O)NCCc1ccc(OC)c(OC)c1)=C\CC[C@@]1(C)O[C@@H]21,58% (inactive)
9,O=C(Cc1ccc(/C=C/C(=O)c2ncc[nH]2)cc1)Nc1ccc(F)cc1,22.6% (inactive)
10,Clc1ccc2c(NCCCNc3nc(-n4ccnc4)nc4ccccc34)ccnc2c1,83.2% (inactive)
11,CCc1nc(N)nc(N)c1C#CC(C)c1ccc(-c2ccncc2)cc1Cl (stereo not given),43.3% (inactive)
12,Cc1cc2c3ccccc3ccc2[n+]2ccccc12,81.6% (inactive)
13,COc1ccc(SC2c3ccc(C)cc3Oc3nc(N)c(C#N)c(N)c32)cc1 (stereo not given),-86.5% (active)
14,NC(=NC1C2CC3CC(C2)CC1C3)Nc1ccc(I)cc1 (stereo not given),41.8% (inactive)
15,CC(=O)OCCC/C(=C/c1cc2ccccc2c2ccccc12)[N+](=O)[O-],-54.3% (active)
16,COc1cc(C(=O)/C=C/c2cccnc2Nc2ccc(Cl)cc2)cc(OC)c1OC,-50.7% (active)
17,CCOc1ccc(-n2nc(C(=O)Nc3cc(OC)c(OC)c(OC)c3)nc2-c2cc(OC)c(OC)c(OC)c2)cc1,50.5% (inactive)
18,CC(=O)Oc1ccc(Cl)cc1CN(C(C)=O)C1CCCCC1,105% (inactive)
19,COc1cc(-c2nn(-c3ccc(Br)cc3)cc2C(=O)O)ccc1O,126% (inactive)
20,COc1cc2nnc3c4cccnc4[nH]c3c2cc1OC,45.9% (inactive)

row,Compound,growth
1,CCNC(=O)Oc1ccc(/C(=C(\C)c2ccc(Cl)cc2)c2ccc(OCCN(CC)CC)cc2)cc1,44.3% (inactive)
2,CCc1nc(N)nc(N)c1C#CC(C)c1cc(-c2ccnc(C)c2)c2oc(C)nc2c1 (stereo not given),25.6% (inactive)
3,CC1=C(O)C(=O)C(C(C#N)(C#N)C(C#N)C#N)C1 (stereo not given),124% (inactive)
4,CN(C)c1ccc(NC(=O)c2ccc(/C=C/C(=O)c3ncc[nH]3)cc2)cc1,71.8% (inactive)
5,CN(C)c1ccc(N=Nc2ccccn2)c(O)c1,36.7% (inactive)
6,O=C1C=CC(=O)N1c1ccc2c(c1)Cc1cc(F)ccc1-2,92.3% (inactive)
7,CCCCn1cnc2c(Sc3c([N+](=O)[O-])ncn3C)nc(N)nc21,97.9% (inactive)
8,NC(CSC(c1ccccc1)(c1ccccc1)c1ccc(Cl)cc1)C(=O)O (stereo not given),-32.8% (active)
9,Oc1ccc(N=Cc2ccccc2O)cc1,99.7% (inactive)
10,Clc1ccc2c(NCCNc3nc(N4CCCCC4)nc4ccccc34)ccnc2c1,-85% (active)
11,CCN1CCN(c2nc(NCCCNc3ccnc4cc(Cl)ccc34)c3ccccc3n2)CC1,-10.8% (active)
12,CCOC(=O)c1sc(Nc2ccc(Cl)cc2)nc1C,1.04% (active)
13,CN1C(=O)C2(SCC(C(=O)NCc3ccccc3)N2C(=O)C2CCCCC2)c2ccccc21 (stereo not given),117% (inactive)
14,CSc1ccc(-c2ccccc(=O)c2O)cc1,36.8% (inactive)
15,CC(=O)c1cc2c(N)c(C(=O)Nc3cccc(F)c3C)sc2nc1C,82.1% (inactive)
16,COc1ccc2c(c1)C(=O)/C(=C/c1ccccn1)CC2,69.4% (inactive)
17,O=C(Cc1ccc(/C=C/C(=O)c2ncc[nH]2)cc1)Nc1ccccc1,70.7% (inactive)
18,COc1cccc2c1C(=O)c1c(O)c3c(c(O)c1C2=O)C[C@](O)(C(=O)CO)C[C@H]3O[C@@H]1C[C@@H](NC(=O)CCCN(C)C2(c3ccc(F)cc3)CC3CCC2C3)[C@H](O)[C@@H](C)O1 (stereo not given in full),-76.4% (active)
19,COc1cccc2c1C(=O)c1c(O)c3c(c(O)c1C2=O)C[C@](O)(C(=O)CO)C[C@H]3O[C@@H]1C[C@@H](NC(=O)CCCCCN(C)C2(c3ccc(F)cc3)CC3CCC2C3)[C@H](O)[C@@H](C)O1 (stereo not given in full),-77.1% (active)

# Test system: RXF 393 renal
# Assay: as above
# Details: 10 µM unless noted
row,Compound,growth
1,CC(=O)c1cc2c(N)c(C(=O)Nc3cccc4ccccc34)sc2nc1C,10.4% (inactive)
2,O=c1ccccc(-c2ccc(Br)cc2)c1O,46.2% (inactive)
3,CC/C=C\C[C@H]1C/C=C2/C(=O)C=C[C@H]2C/C=C\CCCC(=O)O1,36.6% (inactive)
4,CCNc1ncnc2c1cnn2C1CCCO1 (stereo not given),105% (inactive)
5,C=C1C(=O)O[C@H]2[C@H]1CC/C(COC(=O)NCCc1ccc(OC)c(OC)c1)=C\CC[C@@]1(C)O[C@@H]21,34.7% (inactive)
6,O=C(Cc1ccc(/C=C/C(=O)c2ncc[nH]2)cc1)Nc1ccc(F)cc1,19.3% (inactive)
7,Clc1ccc2c(NCCCNc3nc(-n4ccnc4)nc4ccccc34)ccnc2c1,81% (inactive)
8,CCc1nc(N)nc(N)c1C#CC(C)c1ccc(-c2ccncc2)cc1Cl (stereo not given),32.9% (inactive)
9,COc1ccc(SC2c3ccc(C)cc3Oc3nc(N)c(C#N)c(N)c32)cc1 (stereo not given),-69.2% (active)
10,NC(=NC1C2CC3CC(C2)CC1C3)Nc1ccc(I)cc1 (stereo not given),85.8% (inactive)
11,COc1cc(C(=O)/C=C/c2cccnc2Nc2ccc(Cl)cc2)cc(OC)c1OC,-85.7% (active)
12,CCOc1ccc(-n2nc(C(=O)Nc3cc(OC)c(OC)c(OC)c3)nc2-c2cc(OC)c(OC)c(OC)c2)cc1,83.8% (inactive)
13,CC(=O)Oc1ccc(Cl)cc1CN(C(C)=O)C1CCCCC1,101% (inactive)
14,COc1cc(-c2nn(-c3ccc(Br)cc3)cc2C(=O)O)ccc1O,109% (inactive)
15,CCNC(=O)Oc1ccc(/C(=C(\C)c2ccc(Cl)cc2)c2ccc(OCCN(CC)CC)cc2)cc1,31.4% (inactive)
16,CCc1nc(N)nc(N)c1C#CC(C)c1cc(-c2ccnc(C)c2)c2oc(C)nc2c1 (stereo not given),-5.33% (active)

row,Compound,growth
1,CC1=C(O)C(=O)C(C(C#N)(C#N)C(C#N)C#N)C1 (stereo not given),110% (inactive)
2,CN(C)c1ccc(NC(=O)c2ccc(/C=C/C(=O)c3ncc[nH]3)cc2)cc1,67.4% (inactive)
3,CN(C)c1ccc(N=Nc2ccccn2)c(O)c1,46.3% (inactive)
4,O=C1C=CC(=O)N1c1ccc2c(c1)Cc1cc(F)ccc1-2,92.2% (inactive)
5,CCCCn1cnc2c(Sc3c([N+](=O)[O-])ncn3C)nc(N)nc21,102% (inactive)
6,Clc1ccc2c(NCCNc3nc(N4CCCCC4)nc4ccccc34)ccnc2c1,-40.2% (active)
7,CCN1CCN(c2nc(NCCCNc3ccnc4cc(Cl)ccc34)c3ccccc3n2)CC1,5.38% (active)
8,CCOC(=O)c1sc(Nc2ccc(Cl)cc2)nc1C,10.9% (inactive)
9,CN1C(=O)C2(SCC(C(=O)NCc3ccccc3)N2C(=O)C2CCCCC2)c2ccccc21 (stereo not given),119% (inactive)
10,CSc1ccc(-c2ccccc(=O)c2O)cc1,39.3% (inactive)
11,CC(=O)c1cc2c(N)c(C(=O)Nc3cccc(F)c3C)sc2nc1C,96.6% (inactive)
12,COc1ccc2c(c1)C(=O)/C(=C/c1ccccn1)CC2,83% (inactive)
13,O=C(Cc1ccc(/C=C/C(=O)c2ncc[nH]2)cc1)Nc1ccccc1,42.9% (inactive)
14,COc1cccc2c1C(=O)c1c(O)c3c(c(O)c1C2=O)C[C@](O)(C(=O)CO)C[C@H]3O[C@@H]1C[C@@H](NC(=O)CCCN(C)C2(c3ccc(F)cc3)CC3CCC2C3)[C@H](O)[C@@H](C)O1 (stereo not given in full),-95.8% (active)
15,COc1cccc2c1C(=O)c1c(O)c3c(c(O)c1C2=O)C[C@](O)(C(=O)CO)C[C@H]3O[C@@H]1C[C@@H](NC(=O)CCCCCN(C)C2(c3ccc(F)cc3)CC3CCC2C3)[C@H](O)[C@@H](C)O1 (stereo not given in full),31.6% (inactive)
